For 68 compounds, cell viability results are on record in the supplement of paper PMC10600219.

Where a name gives a salt, the structure may show the parent alone. The full ranking holds about 2,800 compounds; the median of “cell viability relative to vehicle” is about 1.1, and the lowest 2% start at about 0.19. Shown is part of a subset that was picked to be rich in the lowest values.

In the test the test system is NCI-H2228 parental. Description: cell viability relative to vehicle (fraction of vehicle); NCI-H2228 is an ALK-positive lung cancer line and DTP means drug-tolerant persister; higher = less growth inhibition. The note with it: 100 nM; treatment time 6 days. The method, boiled down:
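Values give cell viability as a fraction of vehicle-treated cells. Parental and drug-tolerant persister NCI-H2228 cells (persisters made with 1000 nM of a targeted drug for 13 days) were exposed in 384-well plates to the 3114-agent TargetMol anti-cancer compound library at 100 nM, with DMSO as vehicle. ATP was then read after 6 days by the CellTiter-Glo 3D Cell Viability Assay.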
On to `CCCOc1ccc(/C=C2\SC(=O)NC2=O)cc1`, for which the cell viability came out at 1.11.

For `CCn1c(=Cc2cccc[n+]2CC)sc(=C2Sc3ccccc3N2C)c1=O`, the cell viability came to 1.04.

On to `COc1ccc(/C=C/c2cc(O)cc(O[C@@H]3O[C@H](CO)[C@@H](O)[C@H](O)[C@H]3O)c2)cc1O` [Rhaponiticin], for which the cell viability came out at 1.11.

With `CC(C)=CCC[C@](C)(O[C@@H]1O[C@H](CO)[C@@H](O)[C@H](O)[C@H]1O)[C@H]1CC[C@]2(C)[C@@H]1[C@H](O)C[C@@H]1[C@@]3(C)CC[C@H](O)C(C)(C)[C@@H]3[C@@H](O)C[C@]12C` [Ginsenoside F1], the cell viability worked out at 1.1.

As to `C=C1CC[C@@H]2[C@](C)(CO[C@@H]3O[C@H](CO)[C@@H](O)[C@H](O)[C@H]3O)CCC[C@@]2(C)[C@@H]1CCC1=CCOC1=O` [Neoandrographolide], the cell viability stood at 1.08.

Take `O=C1N[C@@H](Cc2c[nH]c3ccccc23)C(=O)N2CCC[C@@H]12` [Brevianamide F]: the cell viability was found to be 1.05.

`Nc1nc(O)c2[nH]nnc2n1` [8-Azaguanine]: the cell viability amounted to 0.571.

On to `CCc1cnn2c(NCc3ccc[n+]([O-])c3)cc(N3CCCC[C@H]3CCO)nc12` [Dinaciclib], for which the cell viability came to 0.118.

As for `COc1ccc(CNc2nc(N3CCC[C@H]3CO)ncc2C(=O)NCc2ncccn2)cc1Cl` [Avanafil], the cell viability was found to be 0.966.

In the case of `O=C1C[C@@H](c2ccc(O)c(O)c2)Oc2cc(O)cc(O)c21` [Eriodictyol], the cell viability amounted to 1.04.

Take `COc1cccc(OCCCN)c1-c1cc(Nc2cnc(C#N)cn2)n[nH]1` [Prexasertib dihydrochloride]: the cell viability was 0.169.

As for `N#Cc1cnc(Nc2cc(NC[C@H]3CNCCO3)c(C(F)(F)F)cn2)cn1`, the cell viability is 1.07.

Consider `Cc1cc(O)c(C(=O)CCC(C)C)c(=O)o1` [Pogostone], for which the cell viability turned out to be 1.04.

Regarding `Cc1ccc(S(=O)(=O)Cc2nc(-c3ccc(C(=O)NCc4cccnc4)cc3)oc2C)cc1`, the cell viability is 0.875.

For `O=C(NCc1ccc(S(=O)(=O)c2cc(F)cc(F)c2)cc1)c1ccc2nccn2c1`, the cell viability amounted to 0.117.

For the compound `O=S(=O)(c1ccc(Cl)cc1)N1CCN(c2ccnc3cc(Cl)ccc23)CC1`, the cell viability was 1.08.

For `CCCCCCCCCCCCCCOc1ccc(C(=O)O)o1`, the cell viability came to 1.05.

As for `O=C(NCCN1CCOCC1)Nc1ccc(C(=O)/C=C/c2cccc(N3CCOCC3)n2)cc1`, the cell viability amounted to 1.09.

Consider `CC(=O)c1cnc2ccc(-c3cc(Cl)c(O)c(Cl)c3)nc2c1N[C@H]1CC[C@H](CN(C)C)CC1`, for which the cell viability came to 0.657.

As to `O=C(NCCCNc1nc(Nc2cccc(CN3CCOCC3)c2)ncc1C1CC1)C1CCC1`, the cell viability stood at 0.937.

Turning to `Nc1ccn([C@@H]2CS[C@H](CO)O2)c(=O)n1` [Lamivudine], the cell viability was determined as 1.21.

Consider `Nc1ccn([C@@H]2O[C@H](CO)[C@@H](O)C2(F)F)c(=O)n1` [Gemcitabine HCl], for which the cell viability came to 0.121.

Regarding `Nc1ccn([C@@H]2O[C@H](CO)[C@@H](O)C2(F)F)c(=O)n1` [Gemcitabine], the cell viability worked out at 0.0956.

For `C[C@H](NP(=O)(OC[C@H]1O[C@@H](n2ccc(N)nc2=O)C(F)(F)[C@@H]1O)Oc1ccccc1)C(=O)OCc1ccccc1` (stereo partly drawn) [Acelarin], the cell viability turned out to be 0.135.

Consider `Nc1ccn([C@@H]2O[C@H](CO)[C@@H](O)[C@@H]2O)c(=O)n1` [Cytarabine], for which the cell viability came out at 0.12.

For the compound `Nc1ccn([C@@H]2O[C@H](CO)[C@@H](O)[C@H]2O)c(=O)n1` [Cytidine], the cell viability amounted to 0.915.

For `Nc1ccn([C@H]2C[C@H](O)[C@@H](CO)O2)c(=O)n1` [2'-Deoxycytidine monohydrate], the cell viability amounted to 1.07.

On to `CCCC(CCC)C(=O)Nc1ccn([C@@H]2O[C@H](CO)[C@@H](O)C2(F)F)c(=O)n1`, for which the cell viability was 1.12.

Take `CC(=O)Nc1ccn([C@@H]2O[C@H](CO)[C@@H](O)[C@H]2O)c(=O)n1` [N4-Acetylcytidine]: the cell viability was determined as 1.06.

`CCNC(=O)c1cc2c(-c3cc(C(C)(C)O)ccc3Oc3c(C)cc(F)cc3C)cn(C)c(=O)c2[nH]1`: the cell viability turned out to be 0.898.

In the case of `C[C@H](NC(=O)CCC(F)(F)F)C(=O)N[C@@H]1C(=O)N(CCO)c2ncccc2-c2ccccc21` [Crenigacestat], the cell viability worked out at 1.05.

As for `CC(C)=CCC[C@](C)(O[C@@H]1O[C@H](CO)[C@@H](O)[C@H](O)[C@H]1O)[C@H]1CC[C@]2(C)[C@@H]1[C@H](O)C[C@@H]1[C@@]3(C)CC[C@H](O[C@@H]4O[C@H](CO)[C@@H](O)[C@H](O)[C@H]4O[C@@H]4O[C@H](CO)[C@@H](O)[C@H](O)[C@H]4O)C(C)(C)[C@@H]3CC[C@]12C` [Ginsenoside Rd], the cell viability is 1.18.

For `C=CC(=O)Nc1ccc(CN2C(=O)N(c3cc(OC)cc(OC)c3)Cc3cnc(Nc4ccc(N5CCN(C)CC5)cc4)nc32)cc1`, the cell viability came to 0.858.

In the case of `OC[C@H]1O[C@@H](Oc2ccc3c(c2)OC[C@H]2c4cc5c(cc4O[C@@H]32)OCO5)[C@H](O)[C@@H](O)[C@@H]1O` [Trifolirhizin], the cell viability amounted to 1.02.

On to `O=c1cc(N2CCOCC2)oc2c(-c3ccc4c(c3)OCCO4)csc12`, for which the cell viability came out at 1.14.

On to `Nc1ccccc1NC(=O)CCCCCCC(=O)Nc1ccccc1`, for which the cell viability came to 1.09.

Regarding `Cc1c[nH]c2nc(Nc3ccc(N4CCN(C)CC4)c(F)c3)nc(-c3cccc(CC#N)c3)c12`, the cell viability is 0.777.

`Cc1ncc(CCCN(C)C)cc1Nc1ncc2c(n1)-c1ccc(C(F)(F)F)cc1NC(=S)C2`: the cell viability was 0.178.

Turning to `C=C(C)[C@@H]1CC[C@]2(C)[C@H](CC=C3[C@@H]4[C@@H](C)[C@H](C)CC[C@]4(C)CC[C@]32C)[C@@]1(C)CCC(=O)O` [Roburic acid], the cell viability was found to be 1.08.

For `CC1=C[C@]2(O)O[C@@]3(CC2=C(C)C)[C@@H](C)CC[C@@H]13` [Curcumenol], the cell viability is 1.1.

In the case of `CC(=O)O[C@@H]1C[C@H](O)[C@@]23CO[C@@H](O)[C@]1(C)[C@@H]2C[C@@H](O)[C@]1(C)[C@@H]3C(=O)[C@H](OC(C)=O)[C@@]2(C)[C@H](c3ccoc3)C[C@H]3O[C@]321` [Toosendanin], the cell viability worked out at 0.147.

Regarding `CC(=O)O[C@H]1CC(=O)OC(C)(C)[C@@H]2CC(=O)[C@]3(C)[C@H](CC[C@@]4(C)[C@@H](c5ccoc5)OC(=O)[C@H]5O[C@]543)[C@@]12C` [Nomilin], the cell viability was 1.13.

For the compound `CC(C)=CCC(OC(=O)C=C(C)C)C1=CC(=O)c2c(O)ccc(O)c2C1=O` (stereo not drawn) [beta, beta-dimethylacrylshikonin], the cell viability was found to be 1.03.

On to `CC1(C)CC[C@]2(C(=O)O)CC[C@]3(C)C(=CC[C@@H]4[C@@]5(C)CCC(=O)C(C)(C)[C@@H]5CC[C@]43C)[C@@H]2C1` [Oleanonic Acid], for which the cell viability was 1.12.

In the case of `O=C(Nc1c[nH]nc1-c1nc2ccc(CN3CCOCC3)cc2[nH]1)NC1CC1`, the cell viability was 0.106.

As to `O=C(NC1CCOCC1)c1ccc(-c2cc(-c3c[nH]nc3-c3ccccn3)ccn2)cc1`, the cell viability is 1.01.

In the case of `COCCN1CCN(Cc2ccc(-c3n[nH]c4c3C(=O)c3c(NC(=O)NN5CCOCC5)cccc3-4)cc2)CC1`, the cell viability was determined as 0.253.

As to `CCCCCCCCNc1cc(=O)[nH]c(=O)[nH]1`, the cell viability came out at 1.01.

Regarding `CCC(=O)Oc1ccc2c(c1)CCC1C2CCC2(C)C(OC(=O)CC)CCC12` (stereo not drawn) [17-Beta-Estradiol-3,17-Dipropionate], the cell viability is 1.24.

Take `CCCOc1ccc(CCc2nc3cc(-c4c(C)noc4C)ccc3n2CCN2CCOCC2)cc1` [PF-CBP1 hydrochloride]: the cell viability is 1.06.

As for `O=C(Nc1ccc(OC(F)(F)Cl)cc1)c1cnc(N2CC[C@@H](O)C2)c(-c2cc[nH]n2)c1` [Asciminib], the cell viability amounted to 1.11.

As for `NC(=O)Cc1cc[nH]n1` [1H-Pyrazole-3-acetamide], the cell viability was determined as 0.268.

As for `CONC(=O)Nc1ccc(-c2sc3c(c2CN(C)Cc2ccccc2)c(=O)n(-c2ccccc2)c(=O)n3Cc2c(F)cccc2F)cc1` [Sufugolix], the cell viability is 0.979.

For the compound `CN1CCN(Cc2ccc(Nc3ncc(Cl)c(Nc4ccccc4S(=O)(=O)N(C)C)n3)cc2)CC1`, the cell viability came out at 0.0869.

In the case of `CNS(=O)(=O)c1ccccc1Nc1nc(Nc2ccc(N3CCN(C)CC3)cc2OC)ncc1Cl` [ALK inhibitor 2], the cell viability stood at 0.448.

For `COc1cc(N2CCC(N3CCN(C)CC3)CC2)ccc1Nc1ncc(Cl)c(Nc2ccccc2S(=O)(=O)C(C)C)n1`, the cell viability was determined as 0.421.

Turning to `O=C(/C=C/c1ccc(O)cc1)C1=C(O)C(O)([C@@H]2O[C@H](CO)[C@@H](O)[C@H](O)[C@H]2O)C(O)=C([C@@H]2O[C@H](CO)[C@@H](O)[C@H](O)[C@H]2O)C1=O` (stereo partly drawn) [Hydroxysafflor yellow A], the cell viability was found to be 1.07.

Regarding `CCOCc1nc2c(N)nc3ccccc3c2n1CC(C)(C)O` [Resiquimod], the cell viability came out at 1.06.

For the compound `O=C(Nc1cccc(-c2ccccc2)c1)OC1CCCCC1`, the cell viability amounted to 1.01.

On to `COc1ccc(CCc2cc(OC)c(OC)c(OC)c2)cc1O` [Erianin], for which the cell viability came out at 0.335.

On to `O=C(Nc1ccc(CN2CCOCC2)cc1)c1ccc(-c2cccc(Cl)c2)o1`, for which the cell viability was 0.775.

As for `CCNC(=O)c1noc(-c2cc(Cl)c(O)cc2O)c1-c1ccc(OC)cc1`, the cell viability was found to be 0.237.

As to `CCNC(=O)c1noc(-c2cc(C(C)C)c(O)cc2O)c1-c1ccc(CN2CCOCC2)cc1` [Luminespib], the cell viability was determined as 0.0552.

For `CC1(C)CC[C@]2(C(=O)O)CC[C@]3(C)C(=CC[C@@H]4[C@@]5(C)CC[C@H](O[C@@H]6O[C@H](C(=O)O)[C@@H](O)[C@H](O[C@@H]7OC[C@@H](O)[C@H](O)[C@H]7O)[C@H]6O)C(C)(C)[C@@H]5CC[C@]43C)[C@@H]2C1` [Momordin Ic], the cell viability stood at 1.1.

With `C[C@@]1(CO)C[C@@H](O)C[C@@]2(C)[C@@H]3CC[C@](C)([C@@H](O)CO)C=C3CC[C@H]12` [Kirenol], the cell viability stood at 1.1.

In the case of `Cc1c(CN2CCN(c3cccc(C(F)(F)F)c3)CC2)cc(-c2ccccc2)n1NC(=O)c1ccncc1` [Sudoterb free base], the cell viability stood at 1.05.

As to `Cc1ccc([N+](=O)[O-])cc1S(=O)(=O)N(C)/N=C/c1cnc2ccc(Br)cn12` [PIK-75  hydrochloride], the cell viability was 0.153.

Consider `Cc1ccc([N+](=O)[O-])cc1S(=O)(=O)N(C)/N=C/c1cnc2ccc(Br)cn12`, for which the cell viability is 0.165.
